Inhibition data for 90 molecules are collected here from PubChem BioAssay AID504766 (The Scripps Research Institute Molecular Screening Center, 2011).

SMILES strings stand for the structures. In all, about 340,000 compounds went through this assay and about 3,400 (1%) were called active.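 Rule for the calls: active = inhibition above the mean over all tested compounds plus 3 SD (cut at about 4.2% in these data); inactive = the rest.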 For the sample, actives were picked, then their nearest neighbours and some compounds at random.

Chain of Nuclear receptor subfamily 0 group B member 1 (Homo sapiens) (P51843 207-470 limits assumed): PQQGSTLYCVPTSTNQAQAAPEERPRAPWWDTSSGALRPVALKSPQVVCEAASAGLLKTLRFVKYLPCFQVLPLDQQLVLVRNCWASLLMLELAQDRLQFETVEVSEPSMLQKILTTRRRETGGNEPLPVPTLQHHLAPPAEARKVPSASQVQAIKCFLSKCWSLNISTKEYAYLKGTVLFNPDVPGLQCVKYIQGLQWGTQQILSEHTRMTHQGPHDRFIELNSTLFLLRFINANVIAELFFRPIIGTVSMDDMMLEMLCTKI

This experiment concerns the target Nuclear receptor subfamily 0 group B member 1 (Homo sapiens) (UniProt P51843). Description: relief of DAX1 transcriptional repression – cell-based, HEK293, Gal4-DAX1, luciferase luminescence, primary screen (AID 504766).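 Note: 0% = DAX1-transfected cells with DMSO and 100% = empty-vector control cells with DMSO; inhibition shows as a rise in luminescence from relieved DAX1 repression.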 The settings on record: HEK293 Gal4-DAX1 luciferase reporter, at 6.75 µM, stronger effect = higher value. (In a reporter assay the amount or activity of a reporter protein is the signal.)
As to `O=C(Nc1ccc2ccccc2c1)/C(=C\c1ccc2c(c1)OCO2)NC(=O)c1ccco1`, the inhibition is -1.35% (inactive).
Take `O=C(NCCc1cccc(F)c1)C1CC(O)CN1C(=O)Nc1ccccc1` (stereo not given): the inhibition is 0.98% (inactive).
The value for `Cn1c(=O)n(C)c2cc(/C=N/NC(=O)c3cccc(Br)c3)ccc21` was -2.01% (inactive); that for `Cc1ccc(CSc2nsc(C)c2C#N)cc1` was 4.45% (active).
To `COc1ccc(Cl)cc1C(=O)Nc1ccc(N(C)C(C)=O)cc1` belongs -0.13% (inactive); to `CCCCCCN1C[C@@H](O)[C@H](n2cc(COC(=O)c3ccccc3)nn2)C[C@@H]1c1ccc(Cl)cc1`, 0.09% (inactive); to `C=CCSC(CC)(CC)C(N)=O`, 4.43% (active).
To `CC(C)CCOc1ccc(C(=O)Nc2cc(S(=O)(=O)N3CCOCC3)ccc2N2CCOCC2)cc1` belongs 1.57% (inactive); to `O=C(Cc1ccc([N+](=O)[O-])cc1)NCCS(=O)(=O)N1CCN(c2ccccc2)CC1`, -0.22% (inactive).
On to `CCN(CC)C(=O)C1=C(C)N(Cc2ccc(OC)cc2)C(=O)C(CC(=O)NCCCCc2ccccc2)C1` (stereo not given), for which the inhibition was -0.34% (inactive).
As for `COc1ccc(C(C(=O)NCC2CCCO2)N(C(=O)Cn2nnc3ccccc32)c2ccc(NC(C)=O)cc2)cc1OC` (stereo not given), the inhibition is -0.65% (inactive).
To `CCN1CCN(CCNC(=O)c2ccc3c(c2)NC(=O)/C(=C\c2cccc(Cl)c2)S3)CC1` belongs -0.42% (inactive); to `Cc1cc(OCc2cc(C(=O)NCc3cc(C(C)C)no3)no2)cc(C)c1Cl`, 7.06% (active).
Take `O=C(CN1C(=O)NC2(CCCCCC2)C1=O)NCc1ccc(F)cc1`: the inhibition is -0.55% (inactive).
The value for `CCN(CC)S(=O)(=O)N1CCC(C(=O)NC(C)CCc2ccccc2)CC1` (stereo not given) was 0.09% (inactive); that for `COc1cc(SC)ccc1C(=O)N(Cc1ccccc1)c1ccccc1` was -0.88% (inactive).
To `CCN(CC)C(=O)C1=C(C)N(Cc2ccc(F)cc2)C(=O)C(CC(=O)NCc2cccc3ccccc23)C1` (stereo not given) belongs -0.64% (inactive).
To `COc1ccccc1NC(=S)N1CCN(c2ccc(F)cc2)CC1` belongs 0.5% (inactive); to `CC1=C(C(=O)N2CCOCC2)CC(CC(=O)NCc2ccco2)C(=O)N1Cc1ccc(F)cc1` (stereo not given), 1.82% (inactive).
Take `CCOC(=O)c1cc(-c2sc(NC(=O)c3ccccc3)nc2C)n(Cc2ccccc2)n1`: the inhibition is -1.03% (inactive).
To `C[C@H]1CN([C@@H](C)CO)C(=O)CCCn2cc(nn2)CO[C@@H]1CN(C)S(=O)(=O)c1ccccc1C#N` belongs 0.36% (inactive).
For `CCOC(=O)c1c(C)[nH]c(C)c1C(=O)COC(=O)/C=C/c1cccc([N+](=O)[O-])c1`, the inhibition was 0.45% (inactive).
To `COc1ccc(NC(=O)COC(=O)C2COc3ccccc3O2)cc1` (stereo not given) belongs 0.47% (inactive); to `CC(C)C(=O)N1c2ccccc2NC2=C(C(=O)CCC2)C1c1ccc(N(C)C)cc1` (stereo not given), 4.33% (active); to `O=C(Nc1ccc2nccnc2c1)c1ccco1`, 5.48% (active).
As for `N#CC1(Nc2ccc3c4c(cccc24)CC3)CCCCC1`, the inhibition is -0.16% (inactive).
Turning to `C[C@@H]1CN([C@H](C)CO)S(=O)(=O)c2ccc(C#C[C@@H](C)O)cc2O[C@@H]1CN(C)Cc1ccc(-c2ccccc2)cc1`, the inhibition was -0.61% (inactive).
The value for `COc1ccc(OC)c(/C=C/C(=O)OCC(=O)Nc2ccc3c(c2)OCCO3)c1` was 0.21% (inactive); that for `COc1ccc(N2CCN(C(=O)C3CCN(S(=O)(=O)c4ccc(C)cc4)CC3)CC2)cc1` was 7.45% (active).
To `CCN(CC(=O)Nc1ccc(NC(C)=O)cc1)C(=O)C1CC(=O)N(c2ccc3c(c2)OCCO3)C1` (stereo not given) belongs 0.46% (inactive); to `Cc1ccc(S(=O)(=O)N2CCCCC2)cc1NC(=O)CCNC(=O)c1ccccc1Cl`, 0.48% (inactive); to `Cc1cc(C)cc(C(=O)NC(=S)Nc2ccc3[nH]c(=O)[nH]c3c2)c1`, -1.15% (inactive).
To `NC(=S)NN=Cc1ccc(OC(=O)COc2cc(Cl)c(Cl)cc2Cl)cn1` belongs -2.71% (inactive); to `O=C(NN=Cc1ccc2c(c1)CCC2)c1ccccc1O`, 2.24% (inactive).
Take `O=C(COC(=O)c1cncc(Br)c1)Nc1ccc(S(=O)(=O)N2CCOCC2)cc1`: the inhibition is 1.32% (inactive).
The value for `O=S(=O)(c1ccc2c(c1)OCCO2)N1CCc2ccccc21` was 0.28% (inactive); that for `CCOC(=O)C(C(=O)c1ccccc1)C(c1ccccc1)c1nccc2ccccc12` (stereo not given) was -0.83% (inactive); that for `Cc1nc(-c2ccccc2)sc1C(=O)/C=C/c1ccccc1` was 5.32% (active).
For `Cc1ccc(-c2ccc(CN3C(C(C)C)C(=O)N(Cc4cn(CCC5OCCO5)nn4)CCS3(=O)=O)cc2)cc1` (stereo not given), the inhibition was -1.47% (inactive).
The value for `Cc1cccc(C(=O)NC2CCN(CC(=O)Nc3cccc(Cl)c3)CC2)c1` was 0.29% (inactive).
As for `COc1ccc(/C=C2/CCCc3ccccc3C2=O)cc1`, the inhibition was -1.11% (inactive).
To `CC(=O)OC(C)C[N+](C)(C)C` (stereo not given) belongs 1.03% (inactive); to `COc1ccccc1N1CCN(C(=O)c2cc3c(-c4ccc(Cl)cc4)nn(C)c3s2)CC1`, 2.84% (inactive).
As for `COCCNC(=O)CSc1nc(N)c(NC(=O)c2ccco2)c(=O)[nH]1`, the inhibition was 0.48% (inactive).
To `O=C(O)C1CCCN1c1nc(Cl)ccc1[N+](=O)[O-]` (stereo not given) belongs -0.69% (inactive); to `COc1cccc(-c2nn(C)c3sc(C(=O)N4CCN(c5ccccc5)CC4)cc23)c1`, -1.01% (inactive); to `COC(=O)C(C)NC(=O)COc1ccc2ccccc2c1` (stereo not given), 4.35% (active).
To `COc1ccc(-c2ccc3[nH]c4c(c3c2)CCN2C[C@H]3[C@H](C)ON(C)[C@H]3C[C@@H]42)cc1` belongs -1.11% (inactive); to `CC1(c2cccc(N)c2)OCCO1`, 0.74% (inactive); to `COc1ccc(-c2ccc(CN3C(C(C)C)C(=O)N(Cc4cn(CC5CCCCC5)nn4)CCS3(=O)=O)cc2)cn1` (stereo not given), -0.57% (inactive).
Consider `CC(=O)c1ccc(NC(=O)CSC(=S)N2CCCC2)cc1`, for which the inhibition is -0.17% (inactive).
To `COc1ccc(/C=C2\SC(=S)N(CCC(=O)N3CCOCC3)C2=O)cc1OC` belongs -0.88% (inactive).
The value for `CC1=C(C(=O)N(C)C)CC(CC(=O)NCCN2CCOCC2)C(=O)N1Cc1ccccc1` (stereo not given) was 0.86% (inactive).
To `COCOCCn1cc(CN2CCS(=O)(=O)N(Cc3ccc(-c4cccc(N(C)C)c4)cc3)C(CC(C)C)C2=O)nn1` (stereo not given) belongs 2.25% (inactive).
With `COc1ccc(NC(=O)c2cc(=O)[nH]c3ccccc23)cc1S(=O)(=O)N1CCOCC1`, the inhibition is 1.51% (inactive).
The value for `O=S1(=O)CCN(C2CCCCCCCCCCC2)CC1` was -0.26% (inactive); that for `COc1ccc(C(=O)Nc2cccc(NC(=O)c3ccc(OC)cc3OC)n2)c(OC)c1` was -0.74% (inactive); that for `O=C(/C=C/c1cnc2ccccc2n1)NC1CCCCCC1` was 4.47% (active).
The value for `C[C@@H]1CN([C@@H](C)CO)C(=O)CCCn2cc(nn2)CO[C@H]1CN(C)S(=O)(=O)c1ccc(-n2cccn2)cc1` was 1.04% (inactive); that for `CCCCOC(=O)c1[nH]c(C)c(C(=O)OC)c1C` was 2.23% (inactive); that for `CC(NC(=O)c1cc(=O)[nH]c2ccccc12)c1ccc(F)cc1F` (stereo not given) was 0.16% (inactive).
The value for `C[C@H]1Cn2cnc(C(=O)N[C@H](C)c3ccccc3)c2C(=O)N1` was 1.52% (inactive); that for `O=C(CCC(=O)N1CCN(S(=O)(=O)c2ccccc2)CC1)NC1CCCc2ccccc21` (stereo not given) was 0.76% (inactive); that for `CCN(CC)CCNc1ccc(Cl)cc1[N+](=O)[O-]` was 0.15% (inactive).
On to `Cc1cc(C)c(C#N)c(SCc2ccc3c(c2)OCO3)n1`, for which the inhibition is -0.08% (inactive).
The value for `COc1ccc(OC)c(/C=C/C(=O)c2ccc3c(c2)OCO3)c1` was 5.49% (active).
The value for `CC(C)c1cc(C(=O)NC2CCCCCC2)c2ccccc2n1` was -1.68% (inactive); that for `CCOC(=O)c1c(NC(=S)SC)sc(C(=O)N2CCc3ccccc3C2)c1C` was 0.87% (inactive); that for `CC(=O)Nc1ccccc1NC(=O)c1cc(C)cc(C)c1` was 0.39% (inactive).
To `CCn1nnnc1SCC(=O)c1ccc(C)cc1C` belongs -0.2% (inactive).
For the molecule `Cc1ccc(NC(=O)CN(C)CC(=O)Nc2cccc(F)c2)cc1[N+](=O)[O-]`, the inhibition was -3.16% (inactive).
To `COc1cc(C(=O)OCCCN2CCOCC2)cc(OC)c1OC` belongs 0.71% (inactive); to `S=C1NC(c2ccccc2)=NCN1c1ccc(Br)cc1`, -1.46% (inactive).
To `COc1cccc(OCC(=O)NNC(=O)c2cnccn2)c1` belongs 5.68% (active); to `COc1ccc(N2CCN(C(=O)CCc3nc(-c4ccc(C)cc4)no3)CC2)cc1`, -0.22% (inactive); to `COc1ccc(C(CNC(=O)CSc2ccccc2)N2CCOCC2)cc1` (stereo not given), 1.43% (inactive).
To `Cc1occc1-c1nnc(SCC(=O)NC2CCCCC2)o1` belongs 0.12% (inactive); to `CCN(CC)N=Nc1cccc(NC(C)=O)c1`, 8.01% (active); to `CCn1c(COc2ccccc2)nnc1SCC(=O)Nc1ccc2c(c1)OCCO2`, -0.24% (inactive).
In the case of `Cn1nnc(NC(=S)NC(=O)c2ccccc2)n1`, the inhibition is 0.45% (inactive).
As for `CCc1ccccc1NC(=O)CN1CCN(C(=O)c2cc(C3CC3)nn2-c2ccccc2)CC1`, the inhibition is -0.77% (inactive).
The value for `CC(C)Sc1ncnc2c1cnn2-c1ccccc1` was 6.85% (active).
The value for `Cc1noc(C)c1NC(=O)N(C)C[C@@H]1Oc2cc(Br)ccc2S(=O)(=O)N([C@@H](C)CO)C[C@H]1C` was 0.32% (inactive); that for `COc1cc(C)c(CN2CCN(C(=O)CCC(=O)c3ccc(C)s3)CC2)cc1OC` was 0.95% (inactive).
The value for `CC1(C)CN(CCc2ccccc2)C(=O)[C@H]1CC(=O)Nc1ccc(Br)cc1` was 0.23% (inactive).
As to `COc1cc2c(cc1OC)C(=O)NCC(C)(C)O2`, the inhibition is 4.35% (active).
With `CC(C)=NN1C(=O)c2ccccc2NC1(C)C`, the inhibition is 5.58% (active).
The value for `CC(=O)c1ccc(Oc2cc(C)nc(-n3nc(C)cc3C)n2)cc1` was 0.1% (inactive); that for `Cc1ccc(NC(=O)CN2CCC(C(N)=O)CC2)cc1[N+](=O)[O-]` was 0.4% (inactive); that for `COc1ccc2c(CC(=O)OCC(=O)Nc3ccccc3[N+](=O)[O-])coc2c1` was 0.79% (inactive).

In general, inhibition refers to the relative decrease from the control value, in per cent.
